# Test results taken from PubChem BioAssay (Tox21).
# Results filed as inconclusive are left out. A call without a number means that no potency is given here. Values without a mark were called inactive. The source made the active and inactive calls. The call rests on the fitted dose curve; in most records, active means well fitted curve in the direction sought with a large enough effect in the repeat runs; inconclusive means weak or mixed curves; inactive means no such curve, though single readings can be large; an effect the other way counts as inactive or inconclusive.
# How the values were obtained:
# [1] = biological target: Cytochrome P450 1A2 (Homo sapiens) (UniProt P05177); assay: Cytochrome P450 Family 1 Subfamily A Member 2 (CYP1A2) small molecule antagonists: luciferase reporter qHTS assay (AID 1671199); further: potency means the concentration at half of the fitted maximal effect; on activity change, negative = inhibition: series mostly up to about 120 µM
# Sequence of Cytochrome P450 1A2 (Homo sapiens) (P05177 whole entry, looked up): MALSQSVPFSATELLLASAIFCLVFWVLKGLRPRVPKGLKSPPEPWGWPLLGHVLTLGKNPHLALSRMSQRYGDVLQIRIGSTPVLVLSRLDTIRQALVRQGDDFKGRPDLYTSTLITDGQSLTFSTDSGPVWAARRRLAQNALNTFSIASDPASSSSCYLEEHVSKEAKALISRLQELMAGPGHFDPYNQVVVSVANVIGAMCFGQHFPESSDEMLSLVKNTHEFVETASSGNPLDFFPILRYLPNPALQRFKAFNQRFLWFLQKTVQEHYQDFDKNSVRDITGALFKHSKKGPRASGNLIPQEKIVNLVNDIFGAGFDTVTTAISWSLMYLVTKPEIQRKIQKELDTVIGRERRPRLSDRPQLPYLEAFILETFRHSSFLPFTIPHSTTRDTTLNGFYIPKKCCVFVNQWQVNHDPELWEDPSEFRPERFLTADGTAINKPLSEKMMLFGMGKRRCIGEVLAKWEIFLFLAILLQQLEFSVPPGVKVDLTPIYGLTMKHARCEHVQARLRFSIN
# Method in brief: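 CYP1A2 turnover of a luminogenic substrate was quantified after 1 h with NADPH regeneration at room temperature. Furafylline served as positive control.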
# [2] = biological target: Voltage-gated inwardly rectifying potassium channel KCNH2 (Homo sapiens) (UniProt Q12809); assay: Human Ether-a-go-go-Related Gene (hERG) channel small molecule antagonists: fluorescence cell-based qHTS assay (AID 1671200);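 further: hERG-expressing U2OS cells given a thallium stimulus after FluxOR II dye loading; series mostly up to about 77 µM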
# Sequence of Voltage-gated inwardly rectifying potassium channel KCNH2 (Homo sapiens) (Q12809 whole entry, looked up): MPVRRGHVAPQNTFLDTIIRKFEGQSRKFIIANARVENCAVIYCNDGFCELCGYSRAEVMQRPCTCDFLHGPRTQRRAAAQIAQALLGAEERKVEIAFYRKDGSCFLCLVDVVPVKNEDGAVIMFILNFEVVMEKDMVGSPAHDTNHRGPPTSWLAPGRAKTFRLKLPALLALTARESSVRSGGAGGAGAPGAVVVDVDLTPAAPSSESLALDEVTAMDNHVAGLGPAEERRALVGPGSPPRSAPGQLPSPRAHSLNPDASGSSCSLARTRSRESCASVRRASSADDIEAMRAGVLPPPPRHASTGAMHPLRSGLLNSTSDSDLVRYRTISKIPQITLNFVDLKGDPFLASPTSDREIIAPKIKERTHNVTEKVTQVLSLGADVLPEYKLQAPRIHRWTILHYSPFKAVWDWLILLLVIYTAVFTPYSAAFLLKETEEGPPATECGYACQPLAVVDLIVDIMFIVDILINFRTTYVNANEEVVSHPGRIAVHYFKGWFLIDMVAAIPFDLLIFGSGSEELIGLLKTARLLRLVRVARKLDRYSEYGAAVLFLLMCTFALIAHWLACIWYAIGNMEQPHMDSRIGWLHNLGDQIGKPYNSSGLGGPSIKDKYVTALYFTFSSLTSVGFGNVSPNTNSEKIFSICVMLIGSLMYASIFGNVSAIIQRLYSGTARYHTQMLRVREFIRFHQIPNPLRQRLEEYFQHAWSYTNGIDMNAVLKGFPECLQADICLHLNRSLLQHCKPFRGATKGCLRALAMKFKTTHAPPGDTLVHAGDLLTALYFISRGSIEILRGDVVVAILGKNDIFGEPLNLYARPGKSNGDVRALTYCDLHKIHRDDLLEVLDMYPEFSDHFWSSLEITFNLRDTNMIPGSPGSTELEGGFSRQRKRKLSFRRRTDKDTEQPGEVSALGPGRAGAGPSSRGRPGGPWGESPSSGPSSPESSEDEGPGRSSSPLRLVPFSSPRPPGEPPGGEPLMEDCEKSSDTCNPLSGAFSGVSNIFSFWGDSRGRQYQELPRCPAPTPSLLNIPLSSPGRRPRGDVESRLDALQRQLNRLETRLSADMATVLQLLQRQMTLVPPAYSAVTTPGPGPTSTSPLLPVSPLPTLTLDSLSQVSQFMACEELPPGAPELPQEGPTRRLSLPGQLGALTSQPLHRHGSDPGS
# Method in brief: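 In this thallium-flux screen, overnight-cultured U2OS cells bearing the channel are dye-loaded in darkness for an hour, rested 10 min at room temperature, and then monitored kinetically at 480/540 nm for two minutes post-stimulus.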
# [3] = biological target: Cytochrome P450 3A4 (Homo sapiens) (UniProt P08684); assay: Cytochrome P450 Family 3 Subfamily A Member 4 (CYP3A4) small molecule antagonists: luciferase reporter qHTS assay (AID 1671201); further: potency means the concentration at half of the fitted maximal effect; on activity change, negative = inhibition: series mostly up to about 120 µM
# Sequence of Cytochrome P450 3A4 (Homo sapiens) (P08684 whole entry, looked up): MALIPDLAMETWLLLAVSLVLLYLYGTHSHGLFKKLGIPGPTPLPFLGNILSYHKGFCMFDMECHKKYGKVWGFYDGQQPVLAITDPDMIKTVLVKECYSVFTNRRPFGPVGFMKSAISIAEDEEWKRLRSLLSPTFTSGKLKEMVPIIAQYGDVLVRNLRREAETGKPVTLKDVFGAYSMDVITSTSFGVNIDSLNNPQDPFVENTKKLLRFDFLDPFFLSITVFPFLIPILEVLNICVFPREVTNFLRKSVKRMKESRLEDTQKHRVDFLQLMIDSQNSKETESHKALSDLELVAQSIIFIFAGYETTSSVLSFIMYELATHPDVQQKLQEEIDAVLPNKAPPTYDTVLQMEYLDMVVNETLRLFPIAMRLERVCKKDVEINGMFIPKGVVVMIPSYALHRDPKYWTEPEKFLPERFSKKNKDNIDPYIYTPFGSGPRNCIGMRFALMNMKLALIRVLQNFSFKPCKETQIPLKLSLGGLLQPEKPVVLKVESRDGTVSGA
# Method in brief: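 CYP3A4 activity was followed with a P450-Glo proluciferin substrate. Test compounds in DMSO were preincubated 10 min; NADPH regeneration then ran 1 h, and light output was read 20 min after detection reagent.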
# Further: nearly all actives have a fitted effect of over 50% in size.
SMILES,Potency [1],"activity change, negative = inhibition [2]","activity change, negative = inhibition [3]",Potency [2],Potency [3]
N[C@@H](COP(=O)(O)O)C(=O)O,inactive,2.29% [at 15.8 µM],2.53% [at 23.6 µM],,
CC(C)(C)NC(N)=O,17.8 µM (active),,,inactive,inactive
NS(=O)(=O)c1ccc(NC(=O)CCC(=O)O)cc1,inactive,,,inactive,inactive
CC1COc2ccccc2N1 (stereo not drawn),31.7 µM (active),,,inactive,inactive
CCOC(=O)CC(=O)c1ccccc1,28.3 µM (active),,,inactive,inactive
C[C@@H](O)[C@H]1C(=O)N2C(C(=O)O)=C(SCCN=CN)C[C@H]12,inactive,,,inactive,inactive
CC(=O)N[C@@H](CCC(=O)O)C(=O)O,inactive,,,inactive,inactive
C[C@H](N)[C@H](O)c1cccc(O)c1,inactive,,,inactive,inactive
CCCC/C=C/C=C\C=O,inactive,,,inactive,39.9 µM (active)
CCOc1cc([N+](=O)[O-])c(OCC)cc1N1CCOCC1,1.78 µM (active),,,inactive,inactive
CC(CC=O)CCCC(C)(C)O (stereo not drawn),inactive,,,inactive,inactive
COc1cc(NS(=O)(=O)c2ccc(N)cc2)nc(OC)n1,inactive,,,inactive,inactive
O=C(OCc1ccccc1)C(=O)OCc1ccccc1,inactive,,,inactive,inactive
CCCCCCN,inactive,,,inactive,inactive
O=C1CC(c2ccc(Cl)cc2)CC(=O)N1,27.5 µM (active),,,inactive,inactive
Cc1cccc(C)c1NC(=O)c1ccccc1C(=O)O,inactive,,,inactive,inactive
